Compounds with a hit are over-represented: about 12% of the library has one in this group of screens.
HP1b binding inh: blocks HP1-beta chromodomain binding to methylated histone tails; Potency, µM (highest dose often 114 µM), for the others: top-dose activity change, negative = inhibition, actives largely listed as inhibitors; AlphaScreen HP1-beta / biotin-H3K9me3 peptide binding; 390,000 tested, 0.56% active; P83916; AID 540317; note: nearly all actives have a fitted effect of over 70% in size
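AlphaScreen: HP1-beta (50 nM) preformed 30 min with biotin-H3(1-18)K9me3 peptide (50 nM) in PBS pH 7.4, 0.01% Tween-20. Compound added for 30 min at RT, then streptavidin donor/nickel chelate acceptor beads (10 ug/mL) for 30 min.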
Sfp PPTase inh: inhibitors of Bacillus subtilis Sfp phosphopantetheinyl transferase; Q9F4F7; Biochemical Sfp PPTase activity, qHTS; Potency, µM, inactives show largest response in the series, negative = inhibition, most hits filed as inhibitors; 310,000 tested, 3.5% active;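 note: the enzyme is Sfp with the accession as filed and its product quenches rhodamine fluorescence; 0% = enzyme reaction without inhibitor and -100% = no enzyme wells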
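Buffer: 50 mM Hepes-Na pH 7.6, 10 mM MgCl2, 0.01% Nonidet P-40, 0.01% BSA. Enzyme 15 nM, pre-exposed to compound 15 min; substrates then added and fluorescence change tracked over 30 min.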
JMJD2A Tudor: blocks the human JMJD2A Tudor domain; AlphaScreen JMJD2A-Tudor / H3K4me3 peptide binding; O75164; Potency, µM (top dose mostly 114 µM), for inactives: at the top dose activity change, negative = inhibition, hits mostly inhibitors; 390,000 tested, 4.4% active; AID 504339; note: % is set by controls: 0 for no effect and ±100 for the full control effect; nearly all actives have a fitted effect of over 50% in size
Target sequence (O75164 whole entry, looked up, the tested form may be a part): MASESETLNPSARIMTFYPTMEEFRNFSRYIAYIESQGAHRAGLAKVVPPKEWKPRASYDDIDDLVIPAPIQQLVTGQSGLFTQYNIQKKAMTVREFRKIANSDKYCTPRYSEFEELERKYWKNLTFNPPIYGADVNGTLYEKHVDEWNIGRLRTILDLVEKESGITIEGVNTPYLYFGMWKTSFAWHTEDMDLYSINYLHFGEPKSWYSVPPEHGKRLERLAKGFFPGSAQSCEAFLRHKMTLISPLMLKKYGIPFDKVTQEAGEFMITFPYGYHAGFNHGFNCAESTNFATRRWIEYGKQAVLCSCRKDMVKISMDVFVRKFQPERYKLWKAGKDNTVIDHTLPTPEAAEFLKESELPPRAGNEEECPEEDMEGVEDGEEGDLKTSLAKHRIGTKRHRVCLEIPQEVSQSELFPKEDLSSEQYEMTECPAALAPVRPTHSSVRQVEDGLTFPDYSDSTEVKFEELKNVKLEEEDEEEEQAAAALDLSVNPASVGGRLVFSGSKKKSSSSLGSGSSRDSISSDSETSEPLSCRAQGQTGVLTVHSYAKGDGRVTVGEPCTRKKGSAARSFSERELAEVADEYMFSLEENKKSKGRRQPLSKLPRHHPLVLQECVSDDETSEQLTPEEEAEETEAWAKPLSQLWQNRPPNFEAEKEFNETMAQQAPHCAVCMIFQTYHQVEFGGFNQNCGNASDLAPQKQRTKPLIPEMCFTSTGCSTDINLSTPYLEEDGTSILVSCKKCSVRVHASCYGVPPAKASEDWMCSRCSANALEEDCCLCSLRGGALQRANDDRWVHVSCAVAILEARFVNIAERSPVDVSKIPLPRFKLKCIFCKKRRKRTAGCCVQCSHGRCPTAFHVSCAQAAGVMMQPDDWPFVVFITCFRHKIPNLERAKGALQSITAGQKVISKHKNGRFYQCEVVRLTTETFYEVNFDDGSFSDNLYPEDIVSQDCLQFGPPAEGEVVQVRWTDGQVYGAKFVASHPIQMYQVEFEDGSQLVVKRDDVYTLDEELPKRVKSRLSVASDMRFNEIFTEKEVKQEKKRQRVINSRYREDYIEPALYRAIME
G9a inh: inhibitors of human histone lysine methyltransferase G9a; Q96KQ7; G9a H3K9 monomethylation, AlphaScreen, 2 h; Potency, µM (doses to about 102 µM), inactives show at the top dose activity, negative = inhibition, actives largely listed as inhibitors; 350,000 tested, 8.8% active; AID 504332; note: % is set by controls: 0 for no effect and ±100 for the full control effect; nearly all actives have a fitted effect of over 75% in size
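Using a bead-based AlphaScreen, monomethylated H3K9 product from 2 h room-temperature reactions (G9a 20 nM, peptide 500 nM, SAM 20 uM) was detected with 0.5 ug/mL rabbit anti-H3K9me1 antibody.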
BAZ2B inh: inhibitors of human BAZ2B bromodomain | Potency, µM (doses to about 114 µM), without a hit: at the top dose activity change, negative = inhibition, most hits filed as inhibitors | AlphaScreen BAZ2B-H3K14Ac peptide displacement | 360,000 tested, 4.4% active | Q9UIF8; note: % is set by controls: 0 for no effect and ±100 for the full control effect; nearly all actives have a fitted effect of over 60% in size
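Multi-concentration screen (max 110 uM) measuring displacement of acetylated histone H3 peptide from BAZ2B by AlphaScreen, using 50 nM protein, 50 nM peptide and 10 ug/mL streptavidin donor plus Ni-chelate acceptor beads.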
L3MBTL1 block: blocks human L3MBTL1. Potency, µM (doses to about 57.1 µM), for inactives: top-dose activity, negative = inhibition, actives largely listed as inhibitors. 230,000 tested, 0.66% active. Q9Y468. AlphaScreen L3MBTL1–H3K9me1 peptide binding; note: % is set by controls: 0 for no effect and ±100 for the full control effect; nearly all actives have a fitted effect of over 60% in size
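L3MBTL1 50 nM + b-AHA-H3(1-15)K9me1 75 nM, 30 min RT; compound added, 30 min RT; streptavidin donor/Ni-chelate acceptor beads 10 ug/mL each final, 30 min RT dark; AlphaScreen read.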
* marks the source's active call; other numbers are inactive results; ? = inconclusive; · = no result shown; [ ] = another dose, or the depositor's remark. Calls come from the whole dose curve; as a rule, active = well fitted curve in the direction sought with a large enough effect; inconclusive = small, poorly fitted or top-dose-only effect, or another doubt; inactive = no such curve, though single readings can be large; an effect the other way counts as inactive or inconclusive. Potency is the fitted concentration of half-maximal effect.

SMILES | HP1b binding inh | Sfp PPTase inh | JMJD2A Tudor | G9a inh | BAZ2B inh | L3MBTL1 block
CCSc1nc2c([nH]c3ccccc32)c(=O)n1-c1cccc(OC)c1 | 7%[57 µM] | · | -15% | -7%[59 µM] | -11% | ·
O=C(O)CCCN1C(=O)c2ccc(Oc3cccc([N+](=O)[O-])c3)cc2C1=O | 21% | 10% | -10% | 6% | -5% | 6%
OCC1O[C@H](O[C@H]2C(O)C(O)C(O)O[C@@H]2CO)C(O)C(O)C1O (some centres undefined) | · | 7% | · | -29%[12.7 µM] | · | ·
COc1ccc(C(C[N+](=O)[O-])c2c(C)cc3ccccn23)cc1 (centres undefined) | -17% | 6% | ? | 35µM* | ? | -18%
O=C(CC1OC(=O)c2ccccc21)Nc1cc(S(=O)(=O)N2CCOCC2)ccc1OCC(F)(F)F (centres undefined) | 18% | · | -10% | 13µM* | -1% | -12%
O=C(CSc1ccc([N+](=O)[O-])cc1)NNC(=O)c1ccccc1F | 5% | 1% | -23% | 50µM* | -17% | ·
C#CCOCCOCCOCCNc1nc(N2CCN(C(=O)C([C@@H](C)CC)n3cc(C(N)CO)nn3)CC2)nc(N2CCN(C(=O)C([C@@H](C)CC)n3cc(C(N)COC(=O)C(F)(F)F)nn3)CC2)n1 (some centres undefined) | 21% | · | 79µM* | · | · | ·
Cc1csc2nc(CCNS(=O)(=O)c3ccc4c(c3)OCCO4)cn12 | 14% | 6% | -7% | 50µM* | 0% | -5%
CCc1nnc(N/N=C/c2cc(C)c(C)cc2C)n1N | 40% | -17% | -12% | 79µM* | 1% | -6%
COC(=O)c1nc(N)sc1-c1ccccc1 | -11% | 22% | -27%[11.4 µM] | -9%[59 µM] | -3% | 9%
COC(=O)c1sc(-c2ccccc2)cc1NC(=O)C1CC1 | 137% | 45µM* | 86% | 129% | · | ·
NC(=S)Nc1cccc(O)c1 | 44% | 6% | -5% | -48% | -14% | ·
COc1ccc(Cc2nnc(SCC(=O)N3CCCCC3)o2)cc1 | -39% | -11% | -19% | 71µM* | -21% | -3%
CN1/C(=C/C2CC(=O)N(c3ccc([N+](=O)[O-])cc3)C2=O)C(C)(C)c2ccccc21 (centres undefined) | -3% | 45µM* | ? | ? | ? | ·
Cn1nnc2c(N3CCN(Cc4ccccc4)CC3)ncnc21 | 39% | · | -10% | · | · | ·
O=C(NN=C1CCCC1)c1ccccc1O | 40% | -3% | ? | · | -7% | -2%
CC(=O)NNC(=S)Nc1cccc(F)c1 | 19% | 5% | -4% | 13µM* | 0% | 7%
COc1ccc(NC(=S)Nn2cnnc2)c(OC)c1 | ? | 18µM* | ? | 5µM* | ? | ·
CC1=NN(c2ccccc2)C(=O)/C1=C\c1cc(C)n(-c2cccnc2)c1C | 11% | -9% | -12% | -45% | ? | -10%
CCCCC(=Nc1ccc(N)cc1)C1=C(O)C(C(=O)OC)C(C)(C)CC1=O (centres undefined) | -15% | 1% | ? | 1µM* | 56µM* | ·
Cc1cc(C)c2c(=O)n(CC(=O)Nc3ccc(Br)c(C)c3)sc2n1 | ? | 3.2µM* | 2.5µM* | 0.32µM* | ? | 3%
CC(=O)N(OCc1ccccc1)[C@@H]1c2cc(C#N)ccc2OC(C)(C)[C@H]1O | · | 17% | · | · | · | ·
C/C(=N\NC(=O)C1CCCN(S(=O)(=O)c2ccccc2)C1)c1ccncc1 (centres undefined) | 48% | 18% | 3% | 14%[59 µM] | -5% | -4%
NC(=O)C[C@@H]1NC(=O)c2cc([N+](=O)[O-])cc(F)c2NCCCC[C@@H](C(N)=O)NC(=O)[C@H](CO)NC1=O | · | 3% | · | 50µM* | ? | -8%
COc1cc(C=C2C(=O)c3ccccc3C2=O)cc(OC)c1 | 29% | -2% | -14% | · | -15% | ·
